# High-throughput results: PubChem BioAssay, National Center for Advancing Translational Sciences (NCATS)
# NS1 function inh = influenza NS1 inhibition | Potency, µM (series often up to 46.1 µM), for inactives: top-dose activity, positive = more growth | actives 0.4% (n = 270,000) | AID 2326; note: potency is the fitted concentration of half-maximal effect; actives are rising curves; nearly all actives have a fitted effect of over 50% in size
#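 Compounds were scored for reversing the slow growth caused by influenza A NS1 in S. cerevisiae, measured by optical density at 600 nm. Assay medium contained 2% galactose at pH 6.0; NS1-free yeast of the same strain were the positive control.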
# Cycloheximide cs = counter-screen for Shiga toxin inhibitors: cycloheximide protein synthesis inhibition. cell reporter, cycloheximide protein synthesis inhibition counterscreen. max response, %. actives 12% (n = 300,000); in the data active = max response mostly above about 13%, no sharp cut-off; inactive = mostly below about 14%; note: read at 38.3 µM for the half of the compounds with a filed dose; 0% is about no effect
# SARS PLP yeast = blocks SARS-CoV papain-like protease in a yeast assay; AID 485353; actives 0.19% (n = 330,000); S. cerevisiae expressing SARS-CoV PLpro, growth rescue; Potency, µM (doses to about 32.9 µM), inactives show at the top dose activity, positive = growth rescue, most hits filed as activators; note: potency is the fitted concentration of half-maximal effect; 0% is about no effect; nearly all actives have a fitted effect of over 55% in size
# Shiga toxin inh = blocks Shiga toxin action in Vero cells | Vero cells, Shiga toxin protein synthesis inhibition reporter | inhibition, % at 38.7 µM | actives 9.2% (n = 290,000); in the data active = inhibition mostly above about 28%, no sharp cut-off; inactive = mostly below about 43%; note: 0% is about no effect
# Starred values were filed as active, the others as inactive; i = inactive; ? = inconclusive; . = not tested or not shown. Hits are enriched below; roughly 12% of the tested compounds scored in any of these assays. Unless noted, calls come from the whole dose curve.
SMILES,NS1 function inh,Cycloheximide cs,SARS PLP yeast,Shiga toxin inh
CCOC(=O)Cc1csc(NC(=O)Nc2ccc(F)cc2)n1,-1%,12*,-1%,14
O=C(CN1CCCc2ccccc21)N/N=C/c1ccc(O)cc1O,-11%,26*,?,71*
CCC(C)NC(=O)c1ccccc1NC(=O)/C(=C/c1ccc(OC)cc1)c1ccccc1 (stereo not drawn),9%,-3,-14%,-5
Cc1cccc(-c2nsc(SCC(=O)N3CCCC3)n2)c1,-36%,36*,-7%,117*
CCOC(=O)c1ccc2nc(NC(=O)c3cccs3)sc2c1,4%,39*,-7%,44*
Cc1nc2ccc(NC(=O)c3ccc([N+](=O)[O-])cc3)cc2s1,0%,14,-23%,10
COc1ccc(NC(=O)C/C(C)=N/NC(=O)c2cnccn2)c(OC)c1,16%,37*,-1%,34
O=C1CC(N2CCC(c3nc4ccccc4s3)CC2)C(=O)N1 (stereo not drawn),0%,10,5%,32
COc1ccc(S(=O)(=O)N2Cc3ccccc3CC2C(=O)Nc2ccc3c(c2)OCO3)cc1 (stereo not drawn),19%,47*,-1%,79
CC1(C)CC(=O)C2=C(C1)OC(N)=C(C#N)C2c1cn(-c2ccccc2)nc1-c1ccccc1 (stereo not drawn),17%,18*,16%,-3
CCOC(=O)C1CCN(C(=O)CSc2nccc(C)n2)CC1,0%,-2,-1%,2
N#Cc1cccc(NC(=O)COC(=O)c2ccc3c(=O)n4c(nc3c2)CCC4)c1,.,-2,0%,14
O=C(NNS(=O)(=O)c1ccc(Br)cc1)c1csnn1,.,12,9%,1
CC(=O)Nc1ccc(S(=O)(=O)N(C)CC(=O)OC(C)C(=O)NC2CCCC2)cc1 (stereo not drawn),5%,1,-1%,-36
C/C(CC(=O)Nc1cc(C)cc(C)c1)=N\NC(=O)c1ccccn1,5%,37*,17%,43*
O=C(/C=C/c1ccc2c(c1)OCO2)Nc1nc(-c2ccc(F)cc2F)cs1,0%,-5,-2%,-18
O=C(NC(=O)c1ccccc1)Nc1ccc(-c2cnco2)cc1,-4%,32*,-2%,63*
Cc1ccc2nc(CCc3nc4ccc(C)cc4[nH]3)[nH]c2c1,-7%,-2,-3%,-6
CCOc1ccc(C(=S)NC2CCCCC2)cc1OCC,-3%,6,-6%,-2
COc1ccc(OCc2csc(N)n2)cc1,.,36*,0%,86*
Cc1ccccc1NC(=O)/C(C#N)=C/c1ccc(-c2ccc(Cl)c(C(=O)O)c2)o1,?,12*,12%,15
COc1ccc(C(=O)C2CCCN(C(=O)c3ccnn3C)C2)cc1OC (stereo not drawn),1%,13,0%,-8
CCOC(=O)c1c(C)nc2cc(C)cc(C)n12,-2%,8,1%,22
CSC1=N/C(=C\c2cccnc2)C(=O)N1c1ccccc1,2%,27*,10%,24
O=c1cc([O-])[n+]2c3n1CCCN3CCC2,21%,-3,10%,6
SMILES,NS1 function inh,Cycloheximide cs,SARS PLP yeast,Shiga toxin inh
Cc1cc(NC(=O)c2cccs2)ccc1NC(=O)Cc1ccccc1,.,4,0%,11
COc1ccc(C(=O)O/N=C(\N)c2ccccc2)c(OC)c1,-101%,32*,-56%,11
C[C@H](NC(=O)c1ccco1)C(=O)N1CCN(c2ccc(C(F)(F)F)cn2)CC1,.,.,-1%,.
COc1ccccc1Nc1nc2ccccc2[nH]1,-50%,29*,-2%,91*
COc1cccc(C2=NO[C@@H]3C(=O)N(c4ccc5c(c4)OCCO5)C(=O)[C@H]23)c1OC,-45%,66*,-2%,109*
CN(C)c1ccc(N/C=C/C(=O)c2ccccc2)cc1,-14%,28*,-7%,78*
CCn1c(C)nc2cc(C(=O)N/N=C/c3ccccc3C)ccc21,-4%,41*,0%,133*
O=C(CN1C(=O)C(=O)N(Cc2ccco2)C1=O)Nc1ccccc1,.,.,-4%,.
CC(=O)NCCc1nc2cc(NC(=O)c3ccc(Cl)cc3)ccc2n1C,10%,24*,0%,64*
CC(=O)Nc1ccc(NC(=O)CCOc2ccccc2C)cc1,-2%,-3,2%,24
O=C(OCc1cc(=O)n2ccsc2n1)c1ccccc1NCCO,.,.,6%,.
COc1ccc(-n2cc(C(=O)c3ccc4ccccc4c3O)cn2)cc1,-1%,18,0%,4
CC(C)c1nc2cc(C(=O)NC(c3cccnc3)C(F)(F)F)ccc2o1 (stereo not drawn),-13%,18*,-3%,24
COc1ccc(C(c2nnnn2C2CCCCC2)N2CCN(c3ccc(OC)cc3)CC2)cc1 (stereo not drawn),-8%,-2,-8%,-10
OC1=C(O)c2nc3cc(F)ccc3nc21,-8%,-2,0%,26
O=C(c1nnsc1S(=O)c1ccc(Cl)cc1)N1CCOCC1 (stereo not drawn),.,60*,-24%,64
O=C(Nc1ccon1)Nc1cccc(Cl)c1Cl,-57%,9.6*,-2%,3
COc1ccc(-n2c(SCC(=O)C(C)(C)C)nc3c(sc(=S)n3-c3ccccc3)c2=O)c(OC)c1,?,4,1%,-5
CSc1ccc(/C=N/NC(=O)c2cc(O)cc(O)c2)cc1,-3%,22*,-15%,41*
COc1ccc(C(=O)Nc2cc(C)nn2-c2nc3ccccc3[nH]2)c(OC)c1,-5%,20*,1%,20
COc1ccc(CNC(=O)C(c2ccco2)N(C(=O)c2ccccn2)c2ccccc2)cc1 (stereo not drawn),2%,38*,0%,84*
COc1ccc(C2C3=C(N=C4SCC(=O)N42)c2ccccc2CC3)cc1 (stereo not drawn),7%,39*,1%,76*
Cn1ccsc1=NC(=O)c1cccc(C#N)c1,-17%,15*,-5%,61
COc1ccc(N=N/C(=C\O)C(=O)c2cccs2)cc1,.,39*,-5%,58*
O=C(NCCN1C(=O)C2C3C=CC(C3)C2C1=O)Nc1ccc(Br)cc1 (stereo not drawn),-5%,83*,3%,65*
CN(CC(O)COc1c(F)cc(Br)cc1F)C1CCCCC1 (stereo not drawn),-11%,-4,-6%,11
NNc1nc(-c2ccccc2Cl)nc2ccccc12,4%,9,7%,.
COCCN(C(=O)Nc1ccc(OC)cc1)c1nc2ccccc2s1,13%,18*,0%,42*
O=C(CSc1nnc(-c2ccc(Cl)cc2)o1)N1CCOCC1,2%,53*,7%,81*
CC(C)(C)c1ccc(OCC(=O)O)c(Cl)c1,6%,.,.,.
